# Laboratory results: PubChem BioAssay AID449762 (Southern Research Specialized Biocontainment Screening …, 2010)
# “And” between values parts separate entries of the source, which are not always exact repeats. Identical values can stand only once. The whole screen tested about 330,000 compounds, of which about 1,900 (0.58%) were called active. About 4% were inconclusive and are not listed. A selection follows. Potency and affinity values are given separately. A number with no mark means an inactive call. Rule as the data show it: inconclusive = inhibition above about 70% without an active follow-up result; inactive = below that.
# Assay: M. tuberculosis growth inhibition, HTS (AID 449762);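 also: bacterial growth assessed after seven days of incubation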
# Settings: M. tuberculosis H37Rv growth inhibition, 7H9 media; at 25 µM; stronger effect = higher value
row,SMILES,inhibition
1,NS(=O)(=O)c1cccc(NC(=O)CCS(=O)(=O)c2ccc(Cl)cc2)c1,-6.68%
2,COc1cccc(NC(=S)N2CCN(c3ccc([N+](=O)[O-])cc3)CC2)c1,0.58%
3,COc1cc(C(N)=O)cc(Br)c1OCc1ccccc1,-3.08%
4,O=C(Nc1ccccc1OCc1ccccc1)c1ccccc1Br,12.7%
5,Cn1c(SCc2cccc(F)c2)nnc1-c1ccncc1,-10.7%
6,NC1=NC(c2ccccc2Cl)n2c(nc3ccccc32)N1 (stereo not drawn),-5.58%
7,NC1=NC(c2ccc(Cl)cc2)n2c(nc3ccccc32)N1 (stereo not drawn),-2.59%
8,Cc1ccc(OCCNC(=O)CNC(=O)c2ccc(Cl)c([N+](=O)[O-])c2)cc1,-8.16%
9,CC1CCCC(C)N1C(=O)CN1c2cccc3cccc(c23)S1(=O)=O (stereo not drawn),-12.9%
10,CC(C)NCc1nnc(-c2ccc(Cl)cc2)o1,0.17%
11,CCOC(=O)N1CCN(Cc2nc(N)nc(Nc3ccc(Cl)cc3)n2)CC1,-0.66%
12,Cc1cc(OCC(=O)O)c2cccc(C)c2n1,-5.96%
13,Cc1cc(OCC(=O)O)c2ccccc2n1,-2.82%
14,CCOc1ccc(S(=O)(=O)NCc2cccnc2)cc1NC(=O)c1ccccc1F,-11.4%
15,C=CCc1cc(C)ccc1OCCOCCn1ccnc1,-4.55%
16,C#CC1CCCCC1NC(=O)Nc1cnccc1C(F)(F)F (stereo not drawn),-0.16%
17,CN(C)C(=O)Nc1cccc(OC(=O)N(C)C)c1,-2.5%
18,CN(C)C(=O)Oc1cccc([N+](C)(C)C)c1,-1.23% and -1.63%
19,NC(=S)N=Nc1c(O)n(CCCl)c2ccc(Br)cc12,-8.7%
20,O=C(CNC(=S)N(Cc1ccccc1)Cc1cccnc1)NC1CCCC1,-0.51%
21,CCOc1ccc2nc(SCC(=O)Nc3ccc(S(=O)(=O)N4CCCC4)cc3)c(C)cc2c1,1.42%
22,COC(=O)N/N=C/c1ccc([N+](=O)[O-])s1,-5.28%
23,N/C(=N\O)c1ccc([N+](=O)[O-])s1,0.15%
24,COCCn1c(Cc2ccccc2)nnc1SCC(=O)NC1CCCCC1,-4.27%
25,Cc1ccc(C2=NCC(=O)N(CC(=O)N3CCCCC3)c3sc(C)c(C)c32)cc1,3.22%
26,O=C(NCC1(c2ccccc2)CCCC1)c1ccccc1,3.79%
27,CCOC(=O)C(C)Sc1nc2c(c(-c3cccs3)c1C#N)CCC2 (stereo not drawn),57.8%
28,COC(=O)CSc1nc(-c2cccs2)ccc1C#N,14%
